Assay in all cases: NCI-60 one-dose screen, 48 h (100 = growth as untreated, 0 = no growth, -100 = all killed)
Holding throughout (settings): 10 µM unless noted

For assay [1], the system named is SR leukemia.
For assay [2], the system named is RPMI-8226 leukemia.
The test system of assay [3] is OVCAR-8 ovarian.
Assay [4] relates to OVCAR-5 ovarian.
In assay [5] the test system is OVCAR-4 ovarian.
Assay [6] deals with SK-OV-3 ovarian.
Assay [7] concerns IGROV1 ovarian.
Assay [8] concerns OVCAR-3 ovarian.
Assay [9] deals with HS 578T breast.
Assay [10] deals with NCI/ADR-RES ovarian.
Assay [11] has as its system T-47D breast.
Assay [12] deals with BT-549 breast.
For assay [13], the system named is MDA-MB-435 melanoma.
The subject of assay [14] is SW-620 colon.
The subject of assay [15] is MCF7 breast.
The subject of assay [16] is HCT-116 colon.
For assay [17], the system named is HCC-2998 colon.
The subject of assay [18] is KM12 colon.

Compounds without any hit were thinned out: in the full panel of roughly 83,000, 20% have a hit.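 Interpretation: 100, growth as untreated; towards 0, rising growth inhibition; 0, no net growth; 0 to -100, cell death. Compounds scoring below 10 were considered active.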 A number with no mark means an inactive call. Activity calls are given as the source filed them.

As for `O=C1OCC2=C1C(c1ccccc1)c1cc3c(cc1N2CCO)OCCO3` (centres undefined), the growth was 19.7% in assay [1]; 27.9% in assay [2]; 32.5% in [3]; 37.5% in [4]; 31.1% in assay [5]; 22.4% in [6]. Further, the growth in [7] was 17.8%; in [8], -56.3% (active); in [9], -9.64% (active); in assay [10], -26.8% (active); in assay [11], 50.5%; in assay [12], 14.1%. In addition, the growth in [13] was -32% (active); in assay [14], 21.1%; in assay [15], 8.47% (active); in assay [16], 6.08% (active); in assay [17] it was 0.753% (active); in assay [18] it was 9.35% (active).
As for `C#COc1cccc(Nc2ncnc3cc(NC(=O)[C@H](C)Cl)ccc23)c1`, the growth is 92.6% [6.25 µM] in assay [1]; 100% [6.25 µM] in assay [2]; 9.3% [6.25 µM] (active) in assay [3]; 25% [6.25 µM] in assay [4]; 56.6% [6.25 µM] in assay [5]; 3.8% [6.25 µM] (active) in [6]. Also, the growth is 9.75% [6.25 µM] (active) in [7]; 7.9% [6.25 µM] (active) in assay [8]; 24.8% [6.25 µM] in assay [9]; 14.8% [6.25 µM] in [10]; 6.76% [6.25 µM] (active) in [11]; 9.94% [6.25 µM] (active) in [12]. Further, the growth in assay [13] was -25.1% [6.25 µM] (active); in assay [14], 14.5% [6.25 µM]; in assay [15], 11.3% [6.25 µM]; in [16] it was 7.41% [6.25 µM] (active); in assay [17], 5.81% [6.25 µM] (active); in assay [18], 17.8% [6.25 µM].
Take `CCCN(CCSSCCNc1nc(N(C)O)nc(N(C)O)n1)c1nc(N(C)O)nc(N(C)O)n1`: the growth is 129% in assay [1]; 42.6% in [2]; 70.9% in assay [3]; 58% in assay [4]; 55% in assay [5]; 57.1% in assay [6]. Besides, the growth was 83% in assay [7]; 51.6% in assay [8]; 131% in assay [9]; 85.1% in [10]; 61.9% in assay [11]; 7.99% (active) in assay [12]. The growth is 95.1% in [13]; 75.1% in [14]; 83.2% in assay [15]; 41% in assay [16]; 59.8% in [17]; 48.2% in assay [18].
With `CS(=O)(=O)c1ccc(-c2nc3ccccc3n2CC(=O)N/N=C/c2ccccc2)cc1`, the growth is 99.1% in assay [1]; 108% in assay [2]; 112% in assay [3]; 98.5% in assay [4]; 116% in assay [5]; 93.2% in [6]. The growth in assay [7] was 99.7%; in assay [8], 105%; in assay [9], 102%; in assay [10], 105%; in assay [11], 82.4%; in assay [12], 95.9%. For the same compound, the growth in [13] is 97.2%; in assay [14] it was 103%; in assay [15], 89.3%; in assay [16], 81%; in [17], 98.9%; in assay [18], 107%.
As for `COc1cc(C=C2C(=O)NC(=S)NC2=O)cc(CN2CCCC2)c1O`, the growth in assay [1] is 107%; in assay [2], 106%; in assay [3], 108%; in [4], 106%; in assay [5], 119%; in assay [6], 94.4%. In addition, the growth is 106% in assay [7]; 111% in assay [8]; 106% in assay [9]; 108% in assay [10]; 110% in assay [11]; 114% in assay [12]. Further, the growth in assay [13] is 100%; in assay [14] it was 108%; in [15] it was 96.1%; in assay [16] it was 113%; in assay [17], 110%; in assay [18], 110%.
`Cc1ccc2c(c1)nc(C)n2-c1ncnc2c1CC(C)c1cc(O)ccc1N2C` (centres undefined): the growth in assay [1] was 6.97% (active); in assay [2] it was 30.3%; in [3], 40.6%; in assay [4], 89%; in assay [5] it was 67.5%; in assay [6], 14.1%. Besides, the growth in assay [7] was 51.4%; in [8], 14.6%; in assay [9] it was 34.7%; in assay [10], 25.9%; in assay [11], 33.6%; in [12], 40.8%. Moreover, the growth in [13] was 3.76% (active); in assay [14] it was 21.5%; in [15] it was 19.8%; in [16], 15.4%; in [17], 78.4%; in assay [18], 35.6%.
With `CNC(=O)c1cc(Oc2ccc3c(c2)sc2nc(-c4cc(C(F)(F)F)cc(C(F)(F)F)c4)cn23)ccn1`, the growth is 34% in [1]; 50.1% in assay [2]; 36.1% in assay [3]; 91.4% in assay [4]; 24.8% in assay [5]; 46.7% in assay [6]. Besides, the growth is 74.1% in assay [7]; 68.3% in assay [8]; 49.4% in assay [9]; 68.3% in [10]; 30.6% in assay [11]; 52.9% in [12]. Also, the growth in assay [13] is 60.8%; in assay [14], 64.9%; in assay [15], 51.1%; in [16], 36.3%; in assay [17], 74.3%; in [18], 69.5%.
With `COC(=O)[C@]1(C)CCC[C@]2(C)[C@H]3C[C@@H]4[C@H]5[C@@H]6CC/C(=N\OCC/C(N)=N/O)[C@H]5[C@@]3(CC[C@H]21)CC4(C(C)C)O6`, the growth is 5.07% (active) in [1]; 39.1% in assay [2]; 73.2% in [3]; 93.3% in assay [4]; 51.6% in assay [5]; 89.9% in assay [6]. The growth was 63.4% in [7]; 53.1% in [8]; 66.3% in [9]; 32.1% in assay [10]; 50% in assay [11]; 74.9% in assay [12]. Further, the growth in assay [13] was 82.9%; in assay [14], 64.3%; in assay [15], 55.9%; in assay [16] it was 52.6%; in assay [17], 90.4%; in [18], 76%.

(Values after PubChem BioAssay (NCI).)
